The values below come from the supplement of paper PMC11732987, “Enantioselective OTUD7B fragment discovery through chemoproteomics screening and high-throughput optimisation” (Communications Chemistry, 2025).

What all share (assay): log2 ratio of Biotin-Ahx-Ub-VS probe labelling (fragment/DMSO); higher = less target engagement (more negative = stronger competition), active = hit call of the paper (q ≤ 0.05, log2 ratio ≤ -1)
Holding throughout (conditions): compound concentration: 200 uM; treatment time: 3 h

For assay [1], the target named is T1, USP19 (UniProt O94966).
T1 sequence (whole entry): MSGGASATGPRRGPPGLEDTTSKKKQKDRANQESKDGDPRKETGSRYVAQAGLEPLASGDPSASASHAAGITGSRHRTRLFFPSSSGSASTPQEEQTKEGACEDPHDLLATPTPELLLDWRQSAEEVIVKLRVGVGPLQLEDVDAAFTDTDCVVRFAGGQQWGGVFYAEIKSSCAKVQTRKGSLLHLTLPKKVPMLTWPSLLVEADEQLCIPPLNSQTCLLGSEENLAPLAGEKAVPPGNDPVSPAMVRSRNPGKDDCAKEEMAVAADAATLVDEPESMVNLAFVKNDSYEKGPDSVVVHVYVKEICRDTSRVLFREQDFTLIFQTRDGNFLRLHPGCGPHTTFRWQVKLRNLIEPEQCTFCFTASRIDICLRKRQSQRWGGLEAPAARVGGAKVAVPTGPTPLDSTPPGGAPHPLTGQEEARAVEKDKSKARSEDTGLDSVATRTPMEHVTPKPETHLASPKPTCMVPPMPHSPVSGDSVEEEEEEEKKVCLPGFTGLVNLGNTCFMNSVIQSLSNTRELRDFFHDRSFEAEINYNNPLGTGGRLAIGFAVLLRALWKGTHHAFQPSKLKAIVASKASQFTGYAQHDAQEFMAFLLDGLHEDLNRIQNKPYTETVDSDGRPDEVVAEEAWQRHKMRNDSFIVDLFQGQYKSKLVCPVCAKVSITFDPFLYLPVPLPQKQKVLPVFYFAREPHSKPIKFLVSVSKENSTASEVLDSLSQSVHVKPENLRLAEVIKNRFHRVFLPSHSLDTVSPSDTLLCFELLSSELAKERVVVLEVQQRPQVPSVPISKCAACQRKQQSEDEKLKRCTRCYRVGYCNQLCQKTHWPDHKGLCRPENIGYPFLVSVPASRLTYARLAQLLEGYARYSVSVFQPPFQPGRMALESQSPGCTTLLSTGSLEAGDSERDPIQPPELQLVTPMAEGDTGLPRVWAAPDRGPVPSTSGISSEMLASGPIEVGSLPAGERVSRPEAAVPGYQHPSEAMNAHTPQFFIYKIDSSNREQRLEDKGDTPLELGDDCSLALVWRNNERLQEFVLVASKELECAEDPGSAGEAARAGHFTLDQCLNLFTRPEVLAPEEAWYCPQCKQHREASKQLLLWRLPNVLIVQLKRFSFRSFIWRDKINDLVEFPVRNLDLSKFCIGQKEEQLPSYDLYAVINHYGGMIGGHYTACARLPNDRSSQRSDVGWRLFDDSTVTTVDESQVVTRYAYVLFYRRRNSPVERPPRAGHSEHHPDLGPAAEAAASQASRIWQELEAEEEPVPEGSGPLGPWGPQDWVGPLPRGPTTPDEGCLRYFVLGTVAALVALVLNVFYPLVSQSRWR
The method, boiled down:
(§1)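 Average log2 ratios of fragment over vehicle were obtained by unpaired t-test from global-median-normalised Spectronaut label-free quantities. Proteins with ≥2 unique peptides were included. HEK293T lysate (495 µg per sample) was treated in triplicate with fragment at 200 µM or vehicle for 3 h, then with Biotin-Ahx-Ub-VS at 0.5 µM final for 1 h, and labelled DUBs were NeutrAvidin-enriched and run by diaPASEF LC-MS/MS.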

For assay [2], the target named is T2, USP22 (UniProt Q9UPT9).
T2 sequence (whole entry): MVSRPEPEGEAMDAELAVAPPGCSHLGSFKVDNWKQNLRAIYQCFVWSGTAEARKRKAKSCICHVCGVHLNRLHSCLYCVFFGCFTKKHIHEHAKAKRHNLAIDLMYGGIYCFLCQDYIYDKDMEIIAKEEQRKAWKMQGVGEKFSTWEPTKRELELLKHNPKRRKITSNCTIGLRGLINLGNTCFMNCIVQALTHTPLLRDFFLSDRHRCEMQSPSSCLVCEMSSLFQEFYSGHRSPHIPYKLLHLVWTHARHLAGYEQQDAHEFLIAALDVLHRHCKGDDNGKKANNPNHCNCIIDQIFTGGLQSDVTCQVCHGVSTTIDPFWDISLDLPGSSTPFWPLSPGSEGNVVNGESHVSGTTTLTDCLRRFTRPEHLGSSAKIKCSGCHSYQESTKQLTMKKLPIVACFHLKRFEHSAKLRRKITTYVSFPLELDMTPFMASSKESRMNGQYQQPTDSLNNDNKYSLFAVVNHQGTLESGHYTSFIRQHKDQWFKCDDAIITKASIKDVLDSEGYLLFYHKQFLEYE
The method in brief: as §1

The target of assay [3] is USP24 (UniProt Q9UPU5). The method, boiled down: as §1
Chain of USP24 (Q9UPU5 whole entry): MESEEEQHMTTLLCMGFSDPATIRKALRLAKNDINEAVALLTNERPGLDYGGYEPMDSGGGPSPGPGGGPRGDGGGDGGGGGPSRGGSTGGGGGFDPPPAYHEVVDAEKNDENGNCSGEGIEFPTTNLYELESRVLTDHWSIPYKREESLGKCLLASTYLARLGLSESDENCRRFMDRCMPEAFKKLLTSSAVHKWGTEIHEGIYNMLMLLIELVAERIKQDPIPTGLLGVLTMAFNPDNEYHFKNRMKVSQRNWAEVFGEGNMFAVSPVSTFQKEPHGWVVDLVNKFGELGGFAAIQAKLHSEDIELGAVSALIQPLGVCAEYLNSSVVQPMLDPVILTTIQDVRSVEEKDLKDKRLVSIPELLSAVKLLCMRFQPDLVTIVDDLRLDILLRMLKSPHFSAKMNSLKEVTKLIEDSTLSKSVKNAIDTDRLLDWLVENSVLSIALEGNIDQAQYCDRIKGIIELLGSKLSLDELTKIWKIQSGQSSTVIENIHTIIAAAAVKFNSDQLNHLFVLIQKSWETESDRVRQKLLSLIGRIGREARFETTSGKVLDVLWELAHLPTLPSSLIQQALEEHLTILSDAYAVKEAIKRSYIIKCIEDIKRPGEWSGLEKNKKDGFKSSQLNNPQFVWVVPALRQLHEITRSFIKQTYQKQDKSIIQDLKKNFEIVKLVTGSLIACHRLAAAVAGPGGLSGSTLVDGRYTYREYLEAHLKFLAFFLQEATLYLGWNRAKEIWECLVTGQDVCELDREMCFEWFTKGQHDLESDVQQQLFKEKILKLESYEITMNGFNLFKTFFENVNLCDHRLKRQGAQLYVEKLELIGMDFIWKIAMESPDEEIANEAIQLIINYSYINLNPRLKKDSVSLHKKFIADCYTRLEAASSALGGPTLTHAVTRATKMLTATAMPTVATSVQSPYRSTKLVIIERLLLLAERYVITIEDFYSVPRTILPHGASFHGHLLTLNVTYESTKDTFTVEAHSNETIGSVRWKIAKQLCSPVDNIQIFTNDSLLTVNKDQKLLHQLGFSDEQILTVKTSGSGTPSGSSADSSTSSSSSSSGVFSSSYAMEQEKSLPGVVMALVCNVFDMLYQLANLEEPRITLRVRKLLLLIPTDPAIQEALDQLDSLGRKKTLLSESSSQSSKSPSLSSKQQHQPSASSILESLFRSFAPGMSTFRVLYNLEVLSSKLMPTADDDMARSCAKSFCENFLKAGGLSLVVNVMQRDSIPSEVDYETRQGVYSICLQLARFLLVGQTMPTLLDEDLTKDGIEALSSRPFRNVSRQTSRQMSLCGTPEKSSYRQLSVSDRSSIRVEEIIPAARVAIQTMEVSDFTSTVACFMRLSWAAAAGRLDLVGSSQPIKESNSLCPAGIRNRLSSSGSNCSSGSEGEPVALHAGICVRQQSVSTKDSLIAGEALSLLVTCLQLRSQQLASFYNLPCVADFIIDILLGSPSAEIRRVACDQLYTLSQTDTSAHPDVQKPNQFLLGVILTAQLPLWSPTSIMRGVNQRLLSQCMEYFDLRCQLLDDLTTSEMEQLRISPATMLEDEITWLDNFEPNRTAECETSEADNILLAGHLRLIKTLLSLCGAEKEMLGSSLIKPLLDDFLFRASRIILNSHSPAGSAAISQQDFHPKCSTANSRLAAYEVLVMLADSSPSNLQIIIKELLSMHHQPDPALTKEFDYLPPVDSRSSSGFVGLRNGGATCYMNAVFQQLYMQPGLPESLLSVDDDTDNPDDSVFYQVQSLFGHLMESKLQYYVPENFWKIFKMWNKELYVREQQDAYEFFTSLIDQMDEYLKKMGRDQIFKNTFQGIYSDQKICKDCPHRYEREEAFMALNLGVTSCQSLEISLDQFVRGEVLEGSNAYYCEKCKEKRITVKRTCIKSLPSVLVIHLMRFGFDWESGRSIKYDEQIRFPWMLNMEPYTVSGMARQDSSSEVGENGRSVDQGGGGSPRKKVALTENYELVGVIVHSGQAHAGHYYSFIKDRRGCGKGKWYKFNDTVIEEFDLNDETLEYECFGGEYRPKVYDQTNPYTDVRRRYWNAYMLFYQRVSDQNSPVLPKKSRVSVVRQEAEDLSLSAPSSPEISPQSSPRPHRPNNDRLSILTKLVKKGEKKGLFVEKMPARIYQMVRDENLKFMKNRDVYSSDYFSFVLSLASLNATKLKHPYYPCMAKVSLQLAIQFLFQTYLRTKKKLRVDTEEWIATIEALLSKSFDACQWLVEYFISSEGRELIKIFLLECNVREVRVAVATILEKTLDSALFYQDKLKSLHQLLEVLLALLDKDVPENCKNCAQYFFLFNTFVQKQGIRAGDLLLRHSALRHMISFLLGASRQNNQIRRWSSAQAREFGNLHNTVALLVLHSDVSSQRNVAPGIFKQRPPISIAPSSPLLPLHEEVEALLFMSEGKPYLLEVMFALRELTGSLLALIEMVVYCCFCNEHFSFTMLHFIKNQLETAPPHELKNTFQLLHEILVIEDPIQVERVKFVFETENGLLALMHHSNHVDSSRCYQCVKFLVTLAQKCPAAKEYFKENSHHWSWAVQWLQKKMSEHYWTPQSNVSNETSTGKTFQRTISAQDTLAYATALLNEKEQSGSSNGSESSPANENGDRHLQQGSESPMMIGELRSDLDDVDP
Assay [4] has as its target T3, USP25 (UniProt Q9UHP3).
T3 sequence (whole entry): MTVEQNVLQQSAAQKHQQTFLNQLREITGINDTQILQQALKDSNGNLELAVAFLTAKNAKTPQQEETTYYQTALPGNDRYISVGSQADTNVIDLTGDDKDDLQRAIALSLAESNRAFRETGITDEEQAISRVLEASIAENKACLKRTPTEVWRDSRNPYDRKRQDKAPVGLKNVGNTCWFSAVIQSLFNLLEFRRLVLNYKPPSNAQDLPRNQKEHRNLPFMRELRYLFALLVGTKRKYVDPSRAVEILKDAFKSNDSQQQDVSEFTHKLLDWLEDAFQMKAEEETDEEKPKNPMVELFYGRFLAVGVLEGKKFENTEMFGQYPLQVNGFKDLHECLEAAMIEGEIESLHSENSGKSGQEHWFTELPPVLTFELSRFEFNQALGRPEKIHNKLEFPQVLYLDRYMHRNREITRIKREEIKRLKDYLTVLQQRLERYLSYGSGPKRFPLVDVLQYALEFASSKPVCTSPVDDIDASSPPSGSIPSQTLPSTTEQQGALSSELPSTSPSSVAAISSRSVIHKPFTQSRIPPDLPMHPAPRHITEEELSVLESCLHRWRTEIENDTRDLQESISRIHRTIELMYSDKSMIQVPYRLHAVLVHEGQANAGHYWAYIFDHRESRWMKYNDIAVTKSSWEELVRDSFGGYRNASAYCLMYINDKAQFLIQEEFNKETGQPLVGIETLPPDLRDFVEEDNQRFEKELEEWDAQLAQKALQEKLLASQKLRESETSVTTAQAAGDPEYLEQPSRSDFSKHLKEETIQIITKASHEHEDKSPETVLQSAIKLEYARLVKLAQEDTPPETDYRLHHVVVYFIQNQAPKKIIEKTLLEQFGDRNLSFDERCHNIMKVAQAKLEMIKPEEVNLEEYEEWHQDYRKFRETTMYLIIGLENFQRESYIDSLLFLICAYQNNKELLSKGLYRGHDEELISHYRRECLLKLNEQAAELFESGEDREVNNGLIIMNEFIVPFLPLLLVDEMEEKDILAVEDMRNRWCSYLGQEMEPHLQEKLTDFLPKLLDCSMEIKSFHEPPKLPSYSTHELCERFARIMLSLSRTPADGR
The method in brief:
as §1

Assay [5] has as its target T4, USP28 (UniProt Q96RU2).
T4 sequence (whole entry): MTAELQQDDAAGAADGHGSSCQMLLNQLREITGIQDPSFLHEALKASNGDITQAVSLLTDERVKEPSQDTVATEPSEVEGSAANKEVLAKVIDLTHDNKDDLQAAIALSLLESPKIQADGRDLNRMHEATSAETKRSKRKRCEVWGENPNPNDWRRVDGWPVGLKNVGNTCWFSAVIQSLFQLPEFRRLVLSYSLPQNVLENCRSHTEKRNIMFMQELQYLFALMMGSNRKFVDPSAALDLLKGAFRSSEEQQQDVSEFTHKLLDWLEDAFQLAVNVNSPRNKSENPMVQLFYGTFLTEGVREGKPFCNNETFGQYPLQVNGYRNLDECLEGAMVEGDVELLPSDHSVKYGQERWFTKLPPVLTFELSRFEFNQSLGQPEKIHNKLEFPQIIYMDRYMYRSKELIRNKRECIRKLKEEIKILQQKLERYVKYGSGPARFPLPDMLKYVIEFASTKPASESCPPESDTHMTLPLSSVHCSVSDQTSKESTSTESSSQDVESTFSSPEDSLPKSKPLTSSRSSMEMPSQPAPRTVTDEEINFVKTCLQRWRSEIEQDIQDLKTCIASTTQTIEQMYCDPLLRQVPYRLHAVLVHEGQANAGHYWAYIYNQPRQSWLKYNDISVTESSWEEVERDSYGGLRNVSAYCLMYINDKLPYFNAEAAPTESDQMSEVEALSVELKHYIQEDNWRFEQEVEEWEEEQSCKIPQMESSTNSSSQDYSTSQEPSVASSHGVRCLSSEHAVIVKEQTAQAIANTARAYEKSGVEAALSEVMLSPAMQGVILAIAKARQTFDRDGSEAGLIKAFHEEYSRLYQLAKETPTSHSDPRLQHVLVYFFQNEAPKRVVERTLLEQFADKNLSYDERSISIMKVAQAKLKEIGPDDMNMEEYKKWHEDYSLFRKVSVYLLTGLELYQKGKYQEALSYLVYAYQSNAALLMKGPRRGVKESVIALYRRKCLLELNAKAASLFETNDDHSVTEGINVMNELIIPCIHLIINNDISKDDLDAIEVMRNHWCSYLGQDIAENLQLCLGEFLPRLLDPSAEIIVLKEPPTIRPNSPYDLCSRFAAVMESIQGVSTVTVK
The method, boiled down: as §1

Values without a mark were called inactive.

Regarding `COc1ccc(-c2csc(NC(=O)CCl)n2)cc1`, the “log2 ratio of Biotin-Ahx-Ub-VS probe labelling” value was -0.674 in assay [1]; -0.229 in assay [2]; -1.44 (active) in assay [3]; -0.591 in assay [4]; -0.741 in assay [5].
